A number with no mark means an inactive call. No rule for the calls is given here.

The assay has as its system 80kDa SH. In words: serine hydrolase inhibition in mouse brain membranes, late-stage follow-up, selectivity assay for DAGLb inhibitor project, biochemical, gel-based competitive ABPP, fluorescence, set 2 (AID 602323). Conditions: mouse brain membrane, at 1 µM, active compounds read high.

Consider `O=C(N1CCCCC1Cc1ccccc1)n1cc(-c2ccc(-c3ccccc3)cc2)nn1` (stereo unspecified), for which the inhibition is 10%.

The values above are taken from PubChem BioAssay AID602323 (The Scripps Research Institute Molecular Screening Center, 2012).
